Screening results: PubChem BioAssay, Johns Hopkins Ion Channel Center
KCNQ2 enhance = enhances the rat KCNQ2 potassium channel; 310,000 tested, 0.54% active; O88943; B-score at 10 µM; AID 2239; CHO-K1 KCNQ2, FluxOR thallium flux fluorescence; active compounds read high;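 active = fluorescence ratio B-score at least 3 SD of library B-scores, with initial fluorescence B-score within 3 of them, cut at about 5.3 in these data; same plate scores as AID 2156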;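 note: B-score of peak minus minimum over baseline fluorescence ratio after K+ and Tl+ stimulus; positive B-score means potentiation of KCNQ2 with more thallium influx and brighter signal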
Target sequence (O88943 whole entry, looked up): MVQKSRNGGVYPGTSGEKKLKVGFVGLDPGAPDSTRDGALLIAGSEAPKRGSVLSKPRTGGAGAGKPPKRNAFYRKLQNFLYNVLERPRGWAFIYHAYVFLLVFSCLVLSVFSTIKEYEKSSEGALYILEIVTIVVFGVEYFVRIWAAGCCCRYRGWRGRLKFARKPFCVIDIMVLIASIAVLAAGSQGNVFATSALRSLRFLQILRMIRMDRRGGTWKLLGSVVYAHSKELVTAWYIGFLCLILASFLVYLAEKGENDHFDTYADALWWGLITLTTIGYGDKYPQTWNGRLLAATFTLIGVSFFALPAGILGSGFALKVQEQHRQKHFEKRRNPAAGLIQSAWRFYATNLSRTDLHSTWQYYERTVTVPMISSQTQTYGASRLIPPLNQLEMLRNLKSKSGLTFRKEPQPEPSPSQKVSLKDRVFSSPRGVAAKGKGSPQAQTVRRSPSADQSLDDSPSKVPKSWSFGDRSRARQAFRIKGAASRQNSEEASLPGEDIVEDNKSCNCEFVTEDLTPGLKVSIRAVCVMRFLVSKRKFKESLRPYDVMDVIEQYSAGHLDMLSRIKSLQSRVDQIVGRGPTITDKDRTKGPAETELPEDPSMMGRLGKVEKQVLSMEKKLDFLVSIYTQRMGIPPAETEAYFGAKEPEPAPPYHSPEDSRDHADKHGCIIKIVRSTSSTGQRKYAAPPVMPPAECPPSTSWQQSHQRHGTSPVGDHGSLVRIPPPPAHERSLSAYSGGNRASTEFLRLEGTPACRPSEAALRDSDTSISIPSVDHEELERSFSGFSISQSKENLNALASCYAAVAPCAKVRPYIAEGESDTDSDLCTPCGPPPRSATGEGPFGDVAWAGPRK
KCNQ2 inh = inhibitors of rat KCNQ2 potassium channel. CHO-K1 KCNQ2, FluxOR thallium flux, 20 min; active compounds read low. O88943. 310,000 tested, 1.1% active. B-score at 10 µM. AID 2156;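 active = fluorescence ratio B-score at most minus 3 library SDs, with starting brightness B-score within 2 library SDs, cut at about -5.5 in these data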
Large screens that a line does not name were inactive. The list is not random: actives were taken first. Their share in the collection is about 1.6%.

CC1(C)OC1COc1c2ccoc2cc2oc(=O)ccc12 (stereo not given)	none
COC(=O)N(NC(=O)C(O)(c1ccccc1)c1ccccc1)c1ccc(C)cc1	KCNQ2 inh -5.9
Cc1cc([N+](=O)[O-])ccc1NC(=O)C(C)N1CCN(c2ccccn2)CC1 (stereo not given)	none (no result: KCNQ2 enhance)
O=C(N/N=C/c1ccc(-c2ccc(Cl)c(C(=O)O)c2)o1)c1cc2c(ccc3ccccc32)o1	KCNQ2 enhance 5.4
Cc1ccc(-n2c(SCc3cn4ccsc4n3)nc3ccccc3c2=O)cc1	KCNQ2 inh -5.6
N#CC1=C(c2ccc(-c3ccccc3)cc2)COC1=O	KCNQ2 inh -5.7
O=C(NCC(c1ccco1)N1CCOCC1)c1cccc(Cl)c1 (stereo not given)	none
CC(CC(=O)NC(C)c1ccc2c(c1)OCCO2)c1ccccc1 (stereo not given)	KCNQ2 enhance 9.3
CC(Sc1nnc(-c2ccncc2)n1C)C(=O)NCC1CCCO1 (stereo not given)	none
CN(C(=O)COc1ccc([N+](=O)[O-])cc1)C1CCS(=O)(=O)C1 (stereo not given)	none
CC(C)(C)c1ccc(OCC(=O)NNC(=S)NC(=O)c2ccco2)c(Br)c1	none (no result: KCNQ2 enhance)
CCCn1c2ccccc2c2cnn(CC(=O)N3CCOCC3)c(=O)c21	none
CC(C)c1ccccc1NC(=S)NC1CCCCC1	none (no result: KCNQ2 enhance)
O=C(CCC(=O)N1CCOc2ccccc21)NCCc1ccccc1	none (no result: KCNQ2 enhance)
Nc1ccc(/C=C/C(=O)c2cccs2)cc1	KCNQ2 inh -6.9
COCCOC(=O)C1=C(C)NC(SCC(=O)NC(C)(C)C)=C(C#N)C1c1ccco1 (stereo not given)	none
Clc1ccc(SCc2cc(-c3ccc(Cl)cc3)on2)cc1	KCNQ2 inh -7.5
O=C(O)c1ccccc1NS(=O)(=O)c1cccc(-n2sc3ccccc3c2=O)c1	KCNQ2 enhance 13
N#C/C(=C/c1ccc(N2CCCCCC2)o1)c1cccc(F)c1	none (no result: KCNQ2 enhance)
CCOC1=C/C(=C/c2c(N)n3nc(-c4ccccc4)sc3nc2=O)C=CC1=O	KCNQ2 inh -6.9
O=S(=O)(NC1c2cccc3cccc(c23)C1Sc1ncccn1)c1ccc(Cl)cc1 (stereo not given)	KCNQ2 inh -6.3
C=CCn1c(=S)[nH]c2sc3c(c2c1=O)CCC3	none
C=CCSC1=N/C(=C\c2cc(OCC)c(OC(C)=O)c([N+](=O)[O-])c2)C(=O)S1	KCNQ2 enhance 7.11
Cc1cc(C)c2[nH]c(O)c(N=NC(=S)NCC3CCCO3)c2c1 (stereo not given)	none
Cc1ccn2c(Nc3ccc4c(c3)OCO4)c(-c3ccc(O)cc3)nc2c1	none
OCCN1CCN(CC(O)COc2ccc(Cl)cc2)CC1 (stereo not given)	none
CC(=O)c1cccc(OCC(O)CNCCc2ccc(Cl)cc2)c1 (stereo not given)	none
S=C1NC2=C(CCC/C2=C\c2ccccc2)C(c2ccccc2)N1 (stereo not given)	none
Cc1cccnc1Nc1nc(-c2ccccn2)cs1	none
COc1ccc(/C(C)=N/NC(=O)c2cc(C)[nH]n2)c(OC)c1	none
O=C(c1ccc(Cl)c(Cl)c1)N1CCC(=O)N(C(COCc2ccccc2)Cc2ccccc2)CC1 (stereo not given)	KCNQ2 inh -5.75
O=C(NCc1ccco1)c1cc2nc(C3CC3)cc(C(F)(F)F)n2n1	none
Cc1cc(C(=O)NNC(=O)c2ccc(C(F)(F)F)cc2)no1	none
COc1ccc(-c2cc(C(=O)N3CCC3)c3ccccc3n2)cc1OC	none
CCN(Cc1ccccc1)S(=O)(=O)c1cc(C(=O)NCC2CCCCC2)ccc1OC	none (no result: KCNQ2 enhance)
NNC(=O)CN1C(=O)Nc2ccc(Cl)cc2C1c1ccccc1 (stereo not given)	none
Cc1ccc(C(=O)NCCS(=O)(=O)N2CCN(c3ccccc3F)CC2)cc1[N+](=O)[O-]	none (no result: KCNQ2 enhance)
COc1ccc(-c2cn[nH]c2-c2ccc(O)cc2O)cc1	none (no result: KCNQ2 enhance)
CCn1c(SCc2nc3ccccc3s2)nnc1-c1ccccc1	none (no result: KCNQ2 enhance)
CCOc1ccc(NC(=O)CN(C)C(=O)c2ccc3c(c2)C(=O)N(CCC(C)C)C3=O)cc1OCC	none (no result: KCNQ2 enhance)
CCN(CC(=O)NCc1ccc(F)cc1)C(=O)c1oc2ccccc2c1C	none (no result: KCNQ2 enhance)
Cc1cc2oc(=O)cc(CN3CCc4ccccc43)c2cc1Cl	KCNQ2 inh -6.4
CC12CCC(=O)N1C(C(=O)O)Cc1c2[nH]c2ccccc12 (stereo not given)	none (no result: KCNQ2 enhance)
CN(C)c1cccc(C(=O)NC2CCCc3ccccc32)c1 (stereo not given)	KCNQ2 inh -6.49
O=C(Nc1ccccc1C(=O)Nc1ccccc1C(=O)O)c1ccccc1	KCNQ2 inh -5.89
CC(NC(=O)COc1ccccc1F)C1CC2CCC1C2 (stereo not given)	KCNQ2 inh -6
COc1ccc(Cl)cc1NS(=O)(=O)N1CCOCC1	none
COc1cccc(CNc2ccc(S(N)(=O)=O)cc2)c1OCc1ccccc1F	KCNQ2 enhance 9.3
C=CCON/C(CCC)=C1\C(=O)C(C(=O)OC)C(C)(C)CC1=NC (stereo not given)	none
COc1ccccc1CNC(=O)[C@H](Cc1c[nH]c2ccccc12)NC(=O)[C@@H]1Cc2ccccc2CN1	KCNQ2 inh -6.79
CCC(C)(C)n1nnnc1C(C(C)C)N(Cc1cccnc1)Cc1ccco1 (stereo not given)	none (no result: KCNQ2 enhance)
Cc1cc(C)cc(NC(=O)N2CCCN(Cc3c(F)cccc3Cl)CC2)c1	none (no result: KCNQ2 enhance)
O=C(COc1cccc2ccccc12)Nc1cc(Cl)ccc1C(=O)O	none
O=C(NCC(c1ccco1)N1CCc2ccccc2C1)c1cccc([N+](=O)[O-])c1 (stereo not given)	none (no result: KCNQ2 enhance)
CC(C)NC(=S)NNc1nc2ccccc2s1	none (no result: KCNQ2 enhance)
CC(C)CC(C(=O)NC1CCCC1)N(Cc1cccs1)C(=O)c1snc(C(N)=O)c1N (stereo not given)	KCNQ2 inh -5.73
CC(C)CN1CCC(=O)N([C@H](CSc2ccccc2)Cc2ccccc2)CC1	KCNQ2 inh -5.67
CCN(CC)S(=O)(=O)c1ccc2c(c1)N(CC(=O)N1CCC(C(N)=O)CC1)C(=O)CO2	none (no result: KCNQ2 enhance)
COc1cccc(-c2noc(C3CCCN(S(=O)(=O)c4cccc(Cl)c4C)C3)n2)c1 (stereo not given)	KCNQ2 inh -6
Cc1cccc(N2CCN(C(=O)Cc3c(C(=O)O)[nH]c4ccc(Cl)cc34)CC2)c1C	KCNQ2 enhance 7
CNC(=O)c1cc(S(=O)(=O)N2CC(C)OC(C)C2)ccc1N1CCCCC1 (stereo not given)	none
Cc1c(N=Cc2cc(Br)cc(Br)c2O)cccc1C(=O)O	KCNQ2 enhance 9.51
Clc1ccc(-c2csc(N3CCC(c4ccccc4)C3)n2)cc1 (stereo not given)	none (no result: KCNQ2 enhance)
Cc1ccc(N(CC(=O)Nc2ccccc2-c2ccccc2)S(=O)(=O)c2ccccc2)c(C)c1	KCNQ2 inh -7.7
O=C(/C=C/c1cccc([N+](=O)[O-])c1)OCC1CCCO1 (stereo not given)	none (no result: KCNQ2 enhance)
Cc1ccc(SC[C@H](c2ccccc2)N2CCN(CCc3ccccc3)CCC2=O)cc1	KCNQ2 inh -6.09
COC(=O)c1sccc1NC(=O)C1CC2CCC1C2 (stereo not given)	none
O=C(Nc1ccc(S(=O)(=O)N2CCOCC2)cc1)c1cccc(Br)c1	none
COc1cccc(NC(=O)CSc2nc3c(sc4ccccc43)c(=O)n2CCN(C)C)c1	none
O=C(Nc1ccccc1C(=O)NC(Cc1ccccc1)C(=O)NC1CCCCC1)c1ccccc1 (stereo not given)	KCNQ2 inh -7.17
O=C(NC(=S)NCc1ccc(-c2nc3ccccc3s2)cc1)c1ccco1	none
Cc1ccccc1NC(C)C(=O)N/N=C/c1ccccc1OCc1cccc(Br)c1 (stereo not given)	KCNQ2 inh -8.3
COC(=O)C(C)Sc1nc2c(cnn2-c2ccc(Cl)cc2)c(=O)[nH]1 (stereo not given)	none (no result: KCNQ2 enhance)
